Records with an inconclusive call do not appear. Where a call stands in place of a potency, no number is given. Active and inactive are the calls of the source. Unless noted, the call rests on the fitted dose curve; in most records, active means well fitted curve in the direction sought with a large enough effect in the repeat runs; inconclusive means weak or mixed curves; inactive means no such curve, though single readings can be large; an effect the other way counts as inactive or inconclusive.
test: qHTS assay to identify small molecule phospholipidosis (PLD) inducers (AID 1259344; active means well fitted curve in the direction sought with a large enough effect; an effect the other way counts as inactive or inconclusive); settings: HepG2 phospholipidosis, LipidTOX Red imaging, 24 h; series mostly up to 38.3 µM
How it was run: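 HepG2 cells grown on collagen I take up LipidTOX Red while exposed to compound for 24 h; after fixation they are imaged at 20x and pit metrics are extracted.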

**Q.** For `CC(=O)[O][Al][O]C(C)=O`, which Potency is on record?
**A.** The Potency was “inactive”.

**Q.** Which Potency does the source give for `O=C1OC(CN2CCOCC2)CN1/N=C/c1ccc([N+](=O)[O-])o1` (stereo not given) here?
**A.** The Potency was “inactive”.

**Q.** With `C[C@@H](c1ncncc1F)C(O)(Cn1cncn1)c1ccc(F)cc1F` (stereo not given in full) as the compound, how does the Potency read?
**A.** The Potency was “inactive”.

**Q.** Which Potency does the source give for `C[C@H]1C[C@H]2[C@@H]3CCC4=CC(=O)C=C[C@]4(C)[C@@]3(Cl)[C@@H](O)C[C@]2(C)[C@@]1(O)C(=O)CO` here?
**A.** The Potency was “inactive”.

**Q.** With `COc1ccc(C(=O)N2CCN(CC(=O)N3CCOCC3)CC2)cc1` as the compound, how does the Potency read?
**A.** Its Potency is “inactive”.

**Q.** For `CCCCc1ncc(/C=C(\Cc2cccs2)C(=O)O)n1Cc1ccc(C(=O)O)cc1`, which Potency is on record?
**A.** The Potency was “inactive”.

**Q.** With `NC(N)=NCCC[C@H](N)C(=O)O` as the compound, how does the PLD induction read?
**A.** The PLD induction was -2.12% [at 7.66 µM] (inactive).

test: qHTS assay to identify small molecule HDAC inhibitors (AID 1259364); settings: HCT-116 HDAC-Glo I/II luminescence, 2 h; series mostly up to 92.4 µM; further: top concentration of the series differs between compounds; nearly all actives have a fitted effect of over 45% in size
How it was run: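 Homogeneous cell-based luminescent assay of endogenous class I/II HDAC activity; HCT-116 cells, 2 h compound exposure, 30 min HDAC-Glo development at RT.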

**Q.** For `CN1Cc2cc(C(=O)N3CCC(C4CCNCC4)CC3)ccc2NC(CC(=O)O)C1=O` (stereo not given), which Potency is on record?
**A.** The Potency was “inactive”.

**Q.** Which Potency does the source give for `CC(=O)[O][Al][O]C(C)=O` here?
**A.** Its Potency is “inactive”.

**Q.** For `Cc1nn(C)c(Oc2ccccc2)c1/C=N/OCc1ccc(C(=O)OC(C)(C)C)cc1`, which Potency is on record?
**A.** The Potency was “inactive”.

**Q.** Which Potency does the source give for `C1CCCNCCC1` here?
**A.** The Potency was “inactive”.

**Q.** For `CCC(Cl)CCC(Cl)C(Cl)CC(Cl)C(Cl)C(Cl)CCl` (stereo not given), which Potency is on record?
**A.** Its Potency is “inactive”.

**Q.** For `CCCCC(CC)COC(=O)COc1ccc(Cl)cc1Cl` (stereo not given), which Potency is on record?
**A.** The Potency was “inactive”.

**Q.** With `C[C@@H](c1ncncc1F)C(O)(Cn1cncn1)c1ccc(F)cc1F` (stereo not given in full) as the compound, how does the Potency read?
**A.** The Potency was “inactive”.

**Q.** Which Potency does the source give for `CC(C)(C)OCC1CO1` (stereo not given) here?
**A.** Its Potency is “inactive”.

**Q.** With `COS(=O)(=O)C(F)(F)F` as the compound, how does the Potency read?
**A.** The Potency was “inactive”.

**Q.** Which Potency does the source give for `C[Si](C)(CCCN)O[Si](C)(C)CCCN` here?
**A.** The Potency was “inactive”.

**Q.** For `CC(C)(C)Cl`, which Potency is on record?
**A.** The Potency was “inactive”.

**Q.** With `Cc1ccc(C(C)OC(=O)C2(C)CCC(C(=O)O)C2(C)C)cc1` (stereo not given) as the compound, how does the Potency read?
**A.** The Potency was “inactive”.

**Q.** For `CC(CSC(=O)c1ccccc1)C(=O)N1C[C@@H](Sc2ccccc2)C[C@H]1C(=O)O` (stereo not given in full), which activity change, negative = inhibition is on record?
**A.** The activity change, negative = inhibition was 3.83% [at 19 µM] (inactive).

From PubChem BioAssay (Tox21)
